PubChem BioAssay AID493168 (National Center for Advancing Translational Sciences (NCATS), 2011)
Records with an inconclusive call do not appear. A number with no mark means an inactive call. Active and inactive are the calls of the source. Calls follow the shape of the dose curve; as a rule, active = well fitted inhibition curve with a large enough effect; inconclusive = small, poorly fitted or top-dose-only effect, or effect the other way; inactive = flat fitted curve, though single readings scatter.

biological target: Ubiquitin carboxyl-terminal hydrolase 2 (Homo sapiens) (UniProt O75604); test: Confirmation Assay for Inhibitors of Ubiquitin-specific Protease USP2a Using CHOP2 as the Reporter; details: USP2 core, Ub-CHOP2 coupled reporter fluorescence; series mostly up to 38.3 µM; activity change, negative = inhibition: at the top concentration; also: nearly all actives have a fitted effect of over 55% in size;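 as to activity change, negative = inhibition: plate controls were DMSO wells for no effect and full inhibition by NEM control for full effect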
Sequence (O75604 whole entry, looked up): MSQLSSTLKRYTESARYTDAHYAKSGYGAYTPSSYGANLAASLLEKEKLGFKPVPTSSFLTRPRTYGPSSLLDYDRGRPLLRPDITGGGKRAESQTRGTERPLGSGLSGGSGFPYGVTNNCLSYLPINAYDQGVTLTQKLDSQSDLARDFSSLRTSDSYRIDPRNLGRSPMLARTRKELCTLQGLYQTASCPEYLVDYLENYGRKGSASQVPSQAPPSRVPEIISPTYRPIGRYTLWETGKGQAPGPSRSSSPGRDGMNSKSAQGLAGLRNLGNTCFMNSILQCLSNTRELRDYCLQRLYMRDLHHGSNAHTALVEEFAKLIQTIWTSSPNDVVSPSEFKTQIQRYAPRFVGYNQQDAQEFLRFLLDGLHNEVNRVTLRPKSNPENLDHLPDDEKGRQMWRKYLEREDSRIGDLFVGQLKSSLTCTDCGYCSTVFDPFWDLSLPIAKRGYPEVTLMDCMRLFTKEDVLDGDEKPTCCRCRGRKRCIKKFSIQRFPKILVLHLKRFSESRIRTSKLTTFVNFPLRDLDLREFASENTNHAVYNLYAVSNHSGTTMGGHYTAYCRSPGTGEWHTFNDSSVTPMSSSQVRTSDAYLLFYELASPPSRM
Procedure, shortened: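 Ub-CHOP2 cleavage coupled to reporter activation was read by fluorescence after 60 min at RT, with 25 nM final Ub-CHOP2 and substrate. Enzyme (10 nM final USP2 core) first sat 30 min with compound; data were normalized to NEM and fitted to concentration-response curves.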
Potency is read from the fitted curve at half-maximal effect.

SMILES | activity change, negative = inhibition | Potency
O=C(CCc1nc(-c2ccccc2F)no1)NC1CCCCCC1 | -0.733% | –
Nn1c(Nc2ccccc2)nc2ccccc2c1=O | 5.37% | –
COc1ccc2[nH]c(=O)c(CN(Cc3ccco3)Cc3nnnn3Cc3ccccc3)cc2c1 | -0.234% | –
CCCC(c1nnnn1Cc1ccc(OC)cc1)N1CCC(C(N)=O)CC1 (stereo not given) | 0.115% | –
O=C(c1ccc(CS(=O)(=O)c2ccc(Br)cc2)o1)N1CCCC1 | -3.63% | –
Oc1c(Cl)cc(Cl)c(Cl)c1Cc1c(O)c(Cl)cc(Cl)c1Cl | – | 5.21 µM (active)
Cc1cc(SCC(=O)NC2CCCCC2)nc2ccccc12 | -4.63% | –
COc1cc2c(C(=O)N3CCN(c4cccc(Cl)c4)CC3)cn(CC(C)C)c(=O)c2cc1OC | -2.06% | –
COC(=O)c1[nH]c2ccccc2c1NC(=O)CN1CCCc2ccccc21 | -0.131% | –
Cc1cccn2c(=O)c3cc(C(=O)NCCN4CCOCC4)c(=N)n(CCN4CCOCC4)c3nc12 | 0.715% | –
C#CCOCCOCCOCCNc1nc(N2CCN(C(=O)CCCCCCCCCCNC(=O)[C@H]([C@@H](C)CC)n3cc(CCCCCN)nn3)CC2)nc(N2CCN(C(=O)CCCCCCCCCCNC(=O)[C@H]([C@@H](C)CC)n3cc(CCCCN=C(N)N)nn3)CC2)n1 | – | 6.56 µM (active)
CCC(C)(C)n1nnnc1C(c1ccc(C)cc1)N1CCCC1 (stereo not given) | 5.39% | –
CCOC(=O)N1CCN(C(=O)c2cc3c(ccc4ccccc43)oc2=O)CC1 | 0.893% | –
O=C(Nc1nnc(-c2cccs2)o1)c1cccc(Oc2ccccc2)c1 | -18.2% | –
CC1=C(C(=O)OC(C)C)C(C)C(C(=O)OC(C)C)=C(C)N1 | 0.166% | –
